Shown are actives, neighbours in structure and some others; about 4.7% of the full set was active somewhere.
TIM10 inh: inhibits growth of TIM10 yeast strain | S. cerevisiae TIM10 strain growth, BacTiter-Glo luminescence, 24 h | inhibition, % at 10 µM | hit rate 1.4% among 330,000 | AID 463195;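 active = inhibition of 40% or more at the single tested concentration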;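 also: wild-type TIM10 isogenic control strain grown at permissive 25 °C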
Calb FLC: C. albicans growth modulation with fluconazole | C. albicans CaCi-2 (fluconazole-resistant clinical isolate) + fluconazole, Alamar Blue growth, 48 h | hit rate 0.57% among 300,000 | growth inhibition, % (concentration not given with the values);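 active = growth inhibition above about 58% in most replicates, limit read from the data, passing the limit was not always enough; inconclusive = exactly half the replicates above a set limit; inactive = most replicates below a set limit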;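 also: all wells also contain fluconazole at 8 µg/ml as a sub-toxic cotreatment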
PfHsp90 yeast 2: inhibits growth of yeast expressing Plasmodium falciparum Hsp90 | S. cerevisiae expressing PfHsp90, BacTiter-Glo ATP, 48 h; yeast lacking PDR1 and PDR3 efflux regulators | inhibition, % at 9.4 µM | hit rate 0.32% among 310,000;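 active = every replicate shows inhibition above about 80%, whatever the replicate mean, limit read from the data; inconclusive = mean inhibition reaches the set limit but some replicate falls short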
tim23-1 inh: growth inhibitors of tim23-1 mutant yeast; S. cerevisiae tim23-1 growth, BacTiter-Glo luminescence, 24 h; inhibition, % at 20 µM; hit rate 1.3% among 330,000;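 active = growth inhibition of the mutant yeast at or above 50%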;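 also: temperature-sensitive mutant grown at 25 °C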
SKKanGAS inh: inhibitors of SKKanGAS S. pyogenes growth in kanamycin (SK-promoter or general growth effect); BacTiter-Glo, 6 h; inhibition, % at 7.5 µM; hit rate 1.3% among 300,000; AID 1662;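 active = mean replicate score, as percent of positive control median, at least 50; inconclusive = mean below 50 but one replicate at or above 50; inactive = mean and every replicate below 50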;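 also: strain carries kanamycin resistance gene driven by streptokinase promoter and grows in 40 µg/ml kanamycin; loss of luminescence reflects streptokinase promoter inhibition or plain growth inhibition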
tim10-1 inh: tim10-1 yeast growth inhibition; hit rate 2.2% among 330,000; S. cerevisiae tim10-1 ts strain growth, BacTiter-Glo, 24 h; inhibition, % at 20 µM; AID 463190;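 active = inhibition of at least 40%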;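 also: mutant grown at 25 °C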
tim10-1 confirm: confirmation of tim10-1 mutant yeast growth inhibitors; AID 463213; inhibition, % at 20 µM; hit rate 56% among 7,400; shares compounds with tim10-1 inh; S. cerevisiae tim10-1 ts strain growth, BacTiter-Glo, 24 h;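 active = inhibition of yeast growth at or above a set limit in either of two repeat tests at 20 µM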;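 also: tim10-1 mutant grown at permissive 25 °C to find synthetic lethal compounds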
Hits are given with their value; 0 = inactive; ? = inconclusive; - = not tested or not shown.

SMILES	TIM10 inh	Calb FLC	PfHsp90 yeast 2	tim23-1 inh	SKKanGAS inh	tim10-1 inh	tim10-1 confirm
COC(=O)c1ccccc1NC=C1C(=O)OC2(CCCCC2)OC1=O	0	0	0	0	0	0	-
CCOC(=O)/C=C/C(=O)Nc1ccc(S(=O)(=O)N2CCCCCC2)cc1	0	0	-	0	0	44	34
Cc1ccc(-c2csc(=S)n2CC(=O)OCC(=O)NCc2ccco2)cc1	0	0	-	0	0	41	0
Cc1ccc(N=C2C(=O)Nc3ccc(Br)cc32)cc1	0	0	0	0	0	48	0
COc1ccc(C)cc1NS(=O)(=O)c1ccc(-c2cnc(C3CC3)o2)cc1	0	0	0	0	0	43.3	0
CC1CCC(NC(=O)CCCn2sc3ccccc3c2=O)CC1 (stereo not given)	0	0	0	0	0	41	0
O=C(CCCCCCCC(=O)N1CCCC1)N1CCCC1	-	-	0	-	-	-	-
CC1CCN(C2=C(NS(=O)(=O)c3ccc(Br)cc3)C(=O)c3ccccc3C2=O)CC1	0	-	0	0	0	0	-
O=C(NC(=S)Nc1ccc(S(=O)(=O)N2CCCCC2)cc1)c1cccs1	0	0	0	0	0	0	-
COc1cccc(CN2CCN(Cc3ccc4c(NC(C)=O)cccc4n3)CC2CCO)c1 (stereo not given)	0	0	0	0	0	0	-
N#CC(C(=O)Nc1ccc(Cl)c(Cl)c1)=C1Nc2ccccc2N1	0	0	0	0	0	45	0
COc1ccccc1NC=C1C(=O)OC2(CCCCC2)OC1=O	0	0	-	0	0	40.4	0
COc1ccccc1Nc1nc(N)nc(CSC(=S)N2CCN(c3ccccc3)CC2)n1	0	0	0	0	0	0	-
O=c1[nH]c(/C=C\c2ccccc2F)nc(O)c1[N+](=O)[O-]	0	0	0	0	0	0	-
CCOC(=O)Nc1nc(-c2ccccc2)c(C(=O)c2ccccc2)s1	0	0	0	0	0	40.2	0
Cc1ccc2cc(CN(CCN(C)C)C(=S)Nc3ccccc3)c(=O)[nH]c2c1C	0	?	-	0	0	40	0
CC(=C/c1ccc(C(C)C)cc1)/C=N/NC(=O)CSc1ccccn1	0	0	0	0	68	47	0
COc1ccc(C(=O)Nc2ccc(NC(C)=O)cc2)cc1S(=O)(=O)N1CCCCC1C (stereo not given)	0	-	0	0	-	0	-
CCOC(=O)c1c(C2COc3ccccc3O2)csc1N (stereo not given)	0	0	0	0	0	45	0
O=C1CC(SCc2nc3ccccc3[nH]2)C(=O)N1c1ccc(Cl)cc1 (stereo not given)	0	0	0	0	0	0	-
COc1ccccc1C(=O)Nc1nc2ccc(S(C)(=O)=O)cc2s1	0	0	0	0	0	0	-
CCOCCn1c(=O)c2c(nc3n2CC(C)CN3Cc2ccccc2)n(C)c1=O (stereo not given)	0	0	0	0	0	0	-
Cc1cc(C)nc(NC(=O)c2cc(-c3ccc(C)s3)nc3ccccc23)c1	0	0	0	0	0	0	-
COc1ccc(Cn2c(=S)[nH]c3ccsc3c2=O)cc1	0	0	0	0	0	51.4	0
CC(C)C(=O)Nc1nnc(SCC(=O)NC2CCCC2)s1	0	0	0	0	0	0	-
SMILES	TIM10 inh	Calb FLC	PfHsp90 yeast 2	tim23-1 inh	SKKanGAS inh	tim10-1 inh	tim10-1 confirm
Cc1ccc(-c2nnnn2-c2ccc(C)cc2)cc1	0	0	0	0	0	0	-
Cc1c(C(=O)NCc2cccnc2)oc2ccc(S(=O)(=O)N3CCCCC3)cc12	0	0	0	0	0	0	-
Cc1cc(C)nc(SCC(=O)Nc2sc3c(c2C#N)CCC(C)C3)n1 (stereo not given)	0	0	0	0	0	0	-
Oc1ccc(Br)cc1CNc1ccccn1	0	0	0	0	0	0	-
O=C1CC/C=C\C[C@@H](CC(=O)N(CCO)Cc2ccccc2)C(=O)N2CCC[C@H]2CO1	0	-	0	0	-	0	-
CCC(=O)Nn1cnc2c(c1=O)C1(CCCCC1)Cc1ccccc1-2	0	0	0	0	0	50	37
C=CCn1c(O)c(C2=c3ccccc3=NC2=O)sc1=Nc1ccc(O)cc1	0	0	0	0	0	63.0	0
NC(=S)N/N=C/c1ccc(-c2cc(Cl)cc(Cl)c2)o1	0	?	0	0	0	0	-
O=C1C2ON(c3ccc(Cl)cc3)C(c3ccco3)C2C(=O)N1c1ccccc1 (stereo not given)	0	0	0	0	0	44	35
